PubChem BioAssay (NCATS)
Results filed as inconclusive are left out. Calls of active or inactive are those of the source. Calls follow the shape of the dose curve; as a rule, active = well fitted curve in the direction sought with a large enough effect; inconclusive = small, poorly fitted or top-dose-only effect, or another doubt; inactive = no such curve, though single readings can be large; an effect the other way counts as inactive or inconclusive.

Columns and labels:
[1] = target: Calcium and integrin-binding protein 1 (Homo sapiens) (UniProt Q99828); assay: Primary qHTS for Identification of Calcium Integrin Binding Protein 1 (CIB1) Competitor (AID 1508620);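 also: GST tagged CIB1 binding a fluorescein labelled alphaIIb integrin peptide tracer; top concentration of the series differs between compounds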
Calcium and integrin-binding protein 1 (Homo sapiens), sequence (Q99828 whole entry, looked up): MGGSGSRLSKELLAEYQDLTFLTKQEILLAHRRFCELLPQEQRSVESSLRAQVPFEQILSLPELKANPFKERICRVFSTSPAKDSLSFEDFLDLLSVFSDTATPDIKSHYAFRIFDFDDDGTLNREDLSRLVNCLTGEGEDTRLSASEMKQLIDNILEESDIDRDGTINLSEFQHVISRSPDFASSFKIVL
Outline: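 Fluorescence polarization competition: CIB1-GST (1 uM final) preincubated with compound 15 min at room temperature, then FITC-labeled alphaIIb peptide (100 nM final) added for another 15 min. Polarization read at Ex 480/Em 540.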

[2] = Primary qHTS for inhibitors of nuclear receptor binding SET domain protein 2 (NSD2) in an isogenic RCH-ACV NSD2 p.E1099K mutant (9B) (AID 1645876); also: nearly all actives have a fitted effect of over 70% in size
[3] = Primary qHTS for inhibitors of nuclear receptor binding SET domain protein 2 (NSD2) in an RCH-ACV wild type WT cells (2C) (AID 1645877); also: nearly all actives have a fitted effect of over 70% in size

Measured: Potency

O=C(O)c1ccnc2cc(C(OCC3CCC(F)(F)CC3)c3ccccc3Cl)[nH]c12 (centres undefined)
inactive: all assays above

C/C=C(\C)C(=O)OC[C@H]1O[C@H](O[C@H]2O[C@H](CO)[C@@H](O)[C@H](O)[C@H]2O[C@@H]2O[C@H](CO)[C@@H](O)[C@H](O)[C@H]2O)[C@H](O[C@@H]2O[C@H](CO)[C@@H](O)[C@H](O)[C@H]2O)[C@@H](O)[C@@H]1O
inactive: all assays above

COc1cc(O)cc(O[C@@H]2O[C@H](CO)[C@@H](O[C@@H]3OC[C@](O)(CO)[C@H]3O)[C@H](O)[C@H]2O)c1OC
inactive: all assays above
